Assay outcomes deposited in PubChem BioAssay by Broad Institute.
Tg IFNy HTS: inhibitors of Toxoplasma gondii growth with IFN-gamma. Toxoplasma gondii growth in IFN-gamma-treated host cells; stronger effect = lower value. activity change, negative = inhibition, % (concentration not given with the values). actives 3.8% (n = 69,000). AID 1259416; in the data active = activity change below about -70%, passing the limit was not always enough;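 also: host cells are HeLa cells infected with Toxoplasma gondii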
* = called active by the depositor; i = inactive; ! = not confirmed by another sample. This excerpt belongs to a sample that is enriched for hits.

SMILES | Tg IFNy HTS
COc1ccc(-c2nc3c(s2)CN(S(=O)(=O)c2cccc(Cl)c2)CC3)cc1 | 0
CCN(CCOc1cccc(Cl)c1)C(=O)c1ccc(=O)n(C)c1 | -3
Cn1cnc2cc(C(=O)N3CCNCC3C(=O)NC3CC3)cnc21 (stereo unspecified) | 1
CCc1nnc(NC(=O)CSc2nc3cccnc3n2Cc2ccccc2)s1 | -83*
O=C(c1cccc(F)c1)N1CCc2ncc(Cn3cccn3)n2CC1 | -55
CCOc1ccc(-c2nc3c(s2)CN(S(=O)(=O)c2cccc(Cl)c2C)CC3)cc1 | -65
O=C(NCc1nc(Cc2cccs2)no1)c1cccc2ccnn12 | -53
COc1ccc(C(C)NC(=O)c2cn3c(n2)CCCC3)cc1OC (stereo unspecified) | 110
O=C(NC1CCCC1)C1CN(C(=O)CCN2CCc3ccccc32)CCO1 (stereo unspecified) | -42
c1coc(CN2CCC3(CC2)CNc2ccccc23)c1 | 134
O=C(NC1CCC1)[C@H]1C[C@H]2CN(Cc3ccccc3)C[C@H]1O2 | 18
CN[C@@H]1C[C@H]2O[C@@](C)([C@@H]1OC)n1c3ccccc3c3c4c(c5c6ccccc6n2c5c31)C(=O)N[C@H]4O | -80*
Cc1ccc(NC(=O)CC(=O)N2CCN(Cc3ccc4c(c3)OCO4)C(=O)C2)cc1 | -52
O=C(CC1Nc2c3ccccc3nc(=S)n2C1=O)NCc1ccc(Cl)cc1 (stereo unspecified) | -37
CC(C)(C)c1[nH]cnc1/C=c1\[nH]c(=O)/c(=C/c2ccccc2)[nH]c1=O | -87*
CC(=O)c1[nH]c(C)c(C(=O)N2CC(OCc3ccccc3F)C2)c1C | 3
Cc1ccc(C(=O)N2CCC3(CC3C(=O)NCc3ccncc3)C2)cc1C (stereo unspecified) | 73
Cc1ccc(NC(=O)CC2SC(N)=NC2=O)cc1C (stereo unspecified) | -16
Cc1oc(-c2ccccc2)nc1CNS(=O)(=O)c1ccc(C(C)C)cc1 | -62
CC(C)[C@H](CO)Nc1nc(Nc2cccc(Cl)c2)c2ncn(C(C)C)c2n1 | -74*
COc1ncccc1-c1[nH]cnc1-c1ccccc1 | -15
CCc1ccccc1NC(=O)c1nnn(Cc2nc(-c3cccc(OC)c3OC)oc2C)c1C | -84*
Cc1nn(-c2ccccc2)c2[nH]c(=O)c(CNC(C)c3cccs3)cc12 (stereo unspecified) | -17
CC(C)N(C)Cc1cnc2n1CCN(C(=O)CC1CC1)CC2 | -3
COCC(=O)NCC1Cn2nnc(-c3cnn(C)c3)c2CO1 (stereo unspecified) | -5
SMILES | Tg IFNy HTS
CCC1CCC(C(=O)NCc2nc(CCc3ccccc3)n[nH]2)CC1 (stereo unspecified) | -8
O=C(c1ccc(-c2ncn[nH]2)cc1)N1CCCC(Nc2ccc(F)cc2)C1 (stereo unspecified) | 5
COc1cc(NC(=O)N2CCc3nc(-c4ccc(C)cc4)sc3C2)cc(OC)c1 | 31
CC(=O)NCCc1csc(-c2cccc(F)c2)n1 | 102
CCOCCN1CC[C@@H]2Oc3ccccc3S(=O)(=O)N(CC3CC3)[C@@H]2CC1 | -5
CC(C)C(=O)N1CCC(C2C(=O)Nc3ccccc32)CC1 (stereo unspecified) | 492
O=C(Cn1c(=O)cc(C(=O)N2CCOCC2)c2ccccc21)Nc1ccc(F)c(Cl)c1 | 12
Cc1cc(C(=O)NCCN2CCCCC2)no1 | 93
Cc1cc(C)c2c(n1)sc1c3ccccc3c(N)nc12 | -102*
CCN(CC)C(=O)c1cc(=O)n(CC(=O)Nc2ccc(C)cc2)c2ccccc12 | 21
CC(C)(C(=O)NCC(F)(F)C(F)(F)F)C(=O)N[C@@H]1C(=O)Nc2ccccc2-c2ccccc21 | -89*
Fc1ccc(-c2nc3n(c2-c2ccncc2)CCS3)cc1 | -78*
CO[C@@H]1CCN(Cc2cccc(C)n2)[C@H]2CN(Cc3ccncc3)C[C@@H]12 | 1
Clc1ccc(CSc2n[nH]c(-c3ccccn3)n2)cc1 | -62
CCc1nc(OCC(=O)NCc2ccc3c(c2)OCO3)c2ccccc2n1 | 10
CC(C)NC(=O)N1CC[C@H]2[C@@H]1c1cc(C#Cc3ccccc3)ccc1N(C)[C@H]2CO | 14
CCn1c2c(ccc1=O)CC(NCc1cnn(C)c1)CC2 (stereo unspecified) | 8
Cc1cc(C)c2c(=O)n(Cc3nc(-c4ccccc4)oc3C)c(=O)n(C)c2n1 | -51
O=S(=O)(NCCN1CCOCC1)c1cccc(C(F)(F)F)c1 | -6
CC(C)n1c(/C=C/[C@@H](O)C[C@@H](O)CC(=O)O)c(-c2ccc(F)cc2)c2ccccc21 | -78*!
CCCCN(CCCC)C(=O)c1cc2cccnc2n(Cc2ccc(Cl)cc2)c1=O | -61
Cn1cnc(C(=O)N2CCC3(CC(Oc4cccnc4)CO3)C2)c1 (stereo unspecified) | 4
Cc1nc(N2CCOC(C(F)(F)F)C2)c2ccsc2n1 (stereo unspecified) | -7
COc1cc(CNc2ccc(N3CCOCC3)cc2)ccc1OCc1ccccc1F | -17
O[C@@H]1CNCC[C@H]1CNCc1ccccc1-c1ccccc1 | -19
SMILES | Tg IFNy HTS
Cc1oc(-c2ccc(NC(=O)c3ccc(F)c(Cl)c3)cc2)nc1Cn1cccn1 | -69
OCCNc1ncnc2ccc(-c3cccc4[nH]ccc34)cc12 | -57
CCN1c2cc(C)ccc2-n2cccc2C12CCN(C(=O)Nc1ccc(F)cc1)CC2 | -96*
CCN1C[C@]23CN(C(=O)C4CCC4)C[C@@H](C[C@H]2S1(=O)=O)O3 | 1
CC(=O)Nc1ccc(S(=O)(=O)N2CCC(O)(c3ccccn3)CC2)cc1 | 3
COCC(NC(=O)c1c(C)nc2cc(C)ccn12)c1ccnn1C (stereo unspecified) | -8
NC1=NN=C(c2ccc3c(c2)OCCO3)CS1 | -81*
Cc1cc(C)n(Cc2nc(-c3ccc(NC(=O)c4cc(F)cc(F)c4)cc3)oc2C)n1 | -32
COc1ccc(C(=O)N2CCC(c3nc(C(=O)N4CCCC4)c(C)o3)CC2)cc1OC | 41
COCCC1COC2(CCCN(C(=O)c3cnccn3)C2)C1 (stereo unspecified) | 5
COc1ccc(-c2ccccc2[C@H]2[C@@H](C#N)N(C(=O)NC(C)C)[C@H]2CO)cc1 | -12
Cc1ccc(S(=O)(=O)Nc2ccc3c(c2)C(=O)N([C@@H](C)CO)C[C@H](C)[C@H](CN(C)S(=O)(=O)c2cccs2)OCCCC[C@@H](C)O3)cc1 | -99*
Cc1[nH]c2ccccc2c1CCNCc1ccc(/C=C/C(=O)NO)cc1 | -82*!
CC(c1ccccc1)n1c(SCC(=O)c2csc3ccccc23)n[nH]c1=O (stereo unspecified) | -79*
Cc1c(C(=O)NC(C)Cc2cn(C)c3ccc(F)cc23)cccc1N1CCOCC1 (stereo unspecified) | 7
CC(C(=O)NCc1cc(-c2ccco2)on1)n1cnc2ccccc21 (stereo unspecified) | 19
Cc1cc(C)cc(S(=O)(=O)N2CCC(C(=O)NCCc3csc(-c4ccccc4)n3)CC2)c1 | 15
CCCC(=O)Nc1cc(C(=O)NCCC2CCCN2C)ccc1C (stereo unspecified) | 4
O=C(Nc1ccc(Cl)cc1)c1cnc(NC2CCCCC2)cc1C(F)(F)F | -110*
CC(Nc1ccc(-c2nccn2C)nn1)c1ccccc1 (stereo unspecified) | 205
CCOc1ccc(S(=O)(=O)N2CCC3(CC2)Nc2ccccc2-n2cccc23)cc1 | 1
CC(C)c1nccn1-c1ccc(-c2ccn[nH]2)cc1 | 4
Cc1ccc(-c2nc(Cn3nnc(C(=O)Nc4ccccc4)c3C)c(C)o2)cc1 | 1
COc1cccc(CCn2ccnc2-c2nccn2C)c1 | -40
COC(=O)c1sc(-c2cccs2)cc1NS(=O)(=O)c1ccsc1C(=O)OC | -85*
COc1cccc(COC2CN(CCc3ccccc3)C(=O)CN(C(=O)c3cccnc3)C2)c1 (stereo unspecified) | 8
COCCN1CCN(c2ccc3ccc(C(=O)NCc4cccs4)cn23)CC1 | 1
COCC(=O)Nc1ccccc1-c1cccc(NC(C)=O)c1 | 3
